# Shown are actives, neighbours in structure and some others; about 12% of the full set was active somewhere.
# NS1 function inh: qHTS Assay for Inhibitors of Influenza NS1 Protein Function. Potency, µM (series often up to 46.1 µM), without a hit: top-dose activity, positive = more growth. hit rate 0.4% among 270,000. AID 2326, 2010; note: potency is the fitted concentration of half-maximal effect; actives are rising curves; nearly all actives have a fitted effect of over 50% in size
#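 A cell-based growth assay was used: compounds that relieve NS1-induced slow growth of budding yeast raise OD600. Assay medium was yeast nitrogen base with ammonium sulphate and -URA supplement, pH 6.0, with 2% galactose.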
# Shiga inhibitor: A qHTS for Small Molecule Inhibitors of Shiga Toxin; Vero cells, Shiga toxin protein synthesis inhibition reporter; inhibition, % at 38.7 µM; hit rate 9.2% among 290,000; in the data active = inhibition mostly above about 28%, no sharp cut-off; inactive = mostly below about 43%; note: 0% is about no effect
# CHX counter: Cycloheximide Counterscreen for Small Molecule Inhibitors of Shiga Toxin | cell reporter, cycloheximide protein synthesis inhibition counterscreen | max response, % | hit rate 12% among 300,000; in the data active = max response mostly above about 13%, no sharp cut-off; inactive = mostly below about 14%; note: read at 38.3 µM for the half of the compounds with a filed dose; 0% is about no effect
# SARS PLpro yeast-1: qHTS of Yeast-based Assay for SARS-CoV PLP; AID 485353, 2010; S. cerevisiae expressing SARS-CoV PLpro, growth rescue; Potency, µM (doses to about 32.9 µM), inactives show top-dose activity, positive = growth rescue, usual class: activators; hit rate 0.19% among 330,000; note: potency is the fitted concentration of half-maximal effect; 0% is about no effect; nearly all actives have a fitted effect of over 55% in size
# SARS PLpro yeast-2: qHTS of Yeast-based Assay for SARS-CoV PLP: Hit Validation | shares compounds with SARS PLpro yeast-1 | yeast expressing SARS-CoV PLpro, growth phenotype rescue | calls only | hit rate 19% among 1,000; call rule not given here
# * = called active by the depositor; i = inactive; ? = inconclusive; nt = no result shown; + = active, no number. Unless noted, calls come from the whole dose curve.
SMILES,NS1 function inh,Shiga inhibitor,CHX counter,SARS PLpro yeast-1,SARS PLpro yeast-2
CCSc1nnc(-c2cc(Br)ccc2N)c(=O)[nH]1,5%,23,10,-1%,nt
O=C(Oc1c(Cl)cc(Cl)c2cccnc12)c1cccs1,-17%,20,-2,nt,?
CC1CCCCN1C(=O)CN1C(=O)NC2(CCCCC2C)C1=O (centres undefined),nt,nt,nt,1%,nt
COc1cccc(CN(C(=O)c2ccc([N+](=O)[O-])cc2)C2CCS(=O)(=O)C2)c1 (centres undefined),-10%,-4,-3,1%,nt
N#CC1=C(N)Oc2c(c(=O)oc3ccccc23)C1c1cccnc1 (centres undefined),-7%,-12,8,?,i
C=CCn1c(SCc2cc(=O)n3cc(C)ccc3n2)nnc1-c1cccc(C)c1,-5%,-10,-2,11µM*,i
O=C(CNc1cccc([N+](=O)[O-])c1)N/N=C/c1ccc([N+](=O)[O-])o1,5%,-7,-1,-1%,nt
Cc1nn(C)cc1/C=N/NC(=S)Nc1ccc(Cl)cc1Cl,8%,+,12*,?,+
O=C(NC1CCC(O)CC1)c1ccc(Br)o1 (centres undefined),nt,nt,nt,4.5µM*,i
O=C1C(c2ccccc2)=C(N2CC2)c2ccccc21,-45%,41,16,?,i
S=C(NCCc1ccccc1)Nc1ccccn1,-2%,92*,39*,5.6µM*,+
Oc1ccc(/C=N/Nc2ncc(Br)cn2)c(O)c1,-4%,115*,76*,?,i
COc1ccc(C2CC(c3ccccc3)=NN2C(=O)CCC(=O)O)cc1 (centres undefined),11%,-2,-2,0%,nt
C[C@H](CO)N1C[C@H](C)[C@@H](CN(C)Cc2ccc(-c3ccccc3)cc2)Oc2c(NC(=O)Nc3ccc4c(c3)OCO4)cccc2C1=O,nt,nt,nt,11µM*,i
Cc1cc(/C=N/n2c(COc3ccccc3C)nc3ccccc3c2=O)c(O)c([N+](=O)[O-])c1,?,57*,62*,3.5µM*,+
NC(=S)c1ccc[n+]([C@@H]2O[C@@H](COP(=O)([O-])OP(=O)(O)OC[C@H]3O[C@@H](n4cnc5c(N)ncnc54)[C@H](OP(=O)(O)O)[C@H]3O)C(O)C2O)c1 (some centres undefined),-16%,nt,nt,nt,nt
CCc1sc(N)nc1-c1ccccc1,-12%,-3,11,?,i
Cc1ccc(N(C(=O)c2ccc3c(c2)OCO3)C2C=CS(=O)(=O)C2)cc1C (centres undefined),5%,-30,2,nt,i
O=C(O)COc1ccccc1/C=N/NC(=O)CNC(=O)c1ccco1,15%,-4,-1,0.4µM*,i
CCCCC(=O)NC(=S)Nc1cccc(NC(=O)CC)c1,10%,-3,-1,4%,nt
Cc1ccc(Cc2nc3ccccc3[nH]2)cc1,4%,31,8,2%,nt
CCOc1ccc(C(=O)Nc2ccc(NC(=O)c3ccccc3)cc2)cc1Br,26%,-1,-1,8%,nt
CC1Cc2ccccc2N1c1nc(C2CC2)nc2c1nnn2Cc1ccccc1 (centres undefined),-7%,-3,-4,?,+
CCC1CCCCN1CCCNC(=O)CN1C(=O)COc2ccccc21 (centres undefined),-12%,-9,-2,6%,nt
c1ccc(N2CCN(CCc3nnc4n3CCCCC4)CC2)cc1,-12%,4,-1,?,i
SMILES,NS1 function inh,Shiga inhibitor,CHX counter,SARS PLpro yeast-1,SARS PLpro yeast-2
O=c1[nH]c2ccc(S(=O)(=O)N3CCCCC3)cc2[nH]c1=O,4%,-1,-4,-21%,nt
CC/C(=N\NC(=O)CNC(=O)/C=C/c1ccc(OC)cc1)c1ccccc1,-16%,-2,-3,-6%,nt
CC(C)(C)c1nnc(N/N=C/c2ccccc2O)n(N)c1=O,-34%,-2,-3,3.2µM*,i
O=C(N/N=C/c1cc(Cl)ccc1O)C(=O)Nc1ccccc1OC(F)(F)C(F)F,2%,15,-3,2µM*,i
CCN1C(=O)/C(=C2/C=CC=CN2C)OC1=S,-144%,5,2,11µM*,i
Cc1ccc(S(=O)(=O)NC(C(=O)Oc2cc3oc(=O)cc(C)c3cc2Cl)C(C)C)cc1 (centres undefined),2%,-9,-6,22µM*,?
COc1ccc2nc(SCC(=O)N3CC(=O)Nc4ccccc43)c(C#N)cc2c1,5%,-7,-2,?,i
CCc1cc(C(=O)N2CCCC(C(=O)c3cccc4ccccc34)C2)n(C)n1 (centres undefined),-2%,-1,0,0%,nt
CC(C)CN(/C=N/c1sc2c(c1C#N)CCCCC2)CC(C)C,-1%,-4,-2,-8%,nt
C[C@H](NC(=O)C1CC(=O)N(c2ccc3c(c2)OCCO3)C1)C(=O)N1CCCCC1 (some centres undefined),-4%,21,1,-1%,nt
NC(=S)N/N=C/c1ccccc1OCc1cccc(Cl)c1,6%,16,-2,16µM*,?
Cc1cc(C)cc(N2CCCn3c2nc2c3c(=O)[nH]c(=O)n2C)c1,6%,-1,-2,1%,nt
O=C(N/N=C/c1ccccc1O)c1cccc(C(F)(F)F)c1,3%,48*,16,?,i
CCOC(=O)[C@H]1[C@H]2COc3ccc(Br)cc3[C@@H]2N2C(=O)CN(Cc3ccco3)C(=O)[C@@]12C,nt,nt,nt,?,i
COc1ccc(-n2nc(C(=O)NCC(=O)N3CCN(c4ccccc4OC)CC3)c3ccccc3c2=O)cc1OC,-1%,-7,3,-1%,nt
NNC(=O)COc1ccc(-c2nccc(-c3ccc(F)cc3)n2)cc1,?,-4,1,-2%,nt
Cc1ccc(NC(=O)CCS(=O)(=O)c2cccc3nonc23)cc1,nt,17,13,-2%,nt
Cc1ccc(C(=O)CNc2ccc(C)c(Cl)c2)cc1,-26%,20,27*,?,?
CCOC(=O)CSc1nc2ccccc2c(=O)n1C,-14%,-8,-4,?,i

# Bioassay records from PubChem BioAssay.
